Data on 173 sequences can be found in paper PMC4242493, “Sequence specificity incompletely defines the genome-wide occupancy of Myc”.

Over roughly 33,000 sequences, “normalized occupancy” has its median near 0.075; the highest 2% begin near 0.095. The sample as a whole holds a higher share of the highest values than the screen did.

The assay deals with MaxL homodimer (Homo sapiens, UniProt P61244 1-160). The assay is described as follows: universal protein-binding microarray (PBM); PBS-based mixture, 10 nM His-tagged protein dimer, 2% milk, 200 ng/uL BSA, 50 ng/uL salmon testes DNA, 0.02% TX-100; detection with Alexa 488 anti-His antibody;; high values mean tight binding. To be noted: protein: recombinant; tags: C-terminal His-tag (pET21a); chain copies: 2; dsDNA, one strand shown. In short, it runs like this: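 His-tagged protein dimer at 10 nM was incubated on Agilent 4 x 44 K arrays with the 'all 10-mer' universal design. Bound protein was tagged with 10 ng/μL fluorophore-conjugated anti-His antibody, and arrays were scanned on a GenePix 4400A. Binding occupancy for each 8-mer is its fluorescence intensity normalised to the highest-ranked 8-mer's intensity.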
Sequence of MaxL homodimer (P61244 whole entry): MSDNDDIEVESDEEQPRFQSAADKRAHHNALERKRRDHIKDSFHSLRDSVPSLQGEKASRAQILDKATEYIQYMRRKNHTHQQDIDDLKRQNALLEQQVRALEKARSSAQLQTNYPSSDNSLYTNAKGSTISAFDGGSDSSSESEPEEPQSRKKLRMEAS
On to TCACCTGA, for which the binding signal came to 0.0809 normalized occupancy. In the case of CATGTGCA it was 0.149 normalized occupancy; in that of AGGTGGTG, 0.0873 normalized occupancy. In the case of TCGCACGA it was 0.0806 normalized occupancy. In the case of ACATGTCT it was 0.0899 normalized occupancy; in that of CGAGATGC, 0.078 normalized occupancy.

Regarding ACGTGCCA, the binding signal is 0.115 normalized occupancy. For CCATGGCG, the binding signal stood at 0.0768 normalized occupancy. Under AGGGCATA stands 0.0779 normalized occupancy. As to ACATGTTG, the binding signal was determined as 0.11 normalized occupancy. Under CAATGTGA stands 0.0948 normalized occupancy; under AGATGTAT, 0.0832 normalized occupancy; under TATGCTCA, 0.0848 normalized occupancy.

With CCGTGGTA, the binding signal was 0.0806 normalized occupancy. In the case of ATTCTATG it was 0.0827 normalized occupancy; in that of CATGGGAA, 0.0896 normalized occupancy; in that of AGGTTTTA, 0.0742 normalized occupancy. In the case of CCCATACG it was 0.0864 normalized occupancy; in that of AACGTTGG, 0.0767 normalized occupancy; in that of AGACTGTA, 0.0748 normalized occupancy. In the case of AGCGCATC it was 0.0737 normalized occupancy; in that of CTGTGATA, 0.0741 normalized occupancy; in that of ACGTGGCT, 0.101 normalized occupancy.

As for ACGTGTCT, the binding signal was determined as 0.0997 normalized occupancy. Take TCATGGGA: the binding signal worked out at 0.0807 normalized occupancy. In the case of ACGCACAG it was 0.076 normalized occupancy; in that of AACAAATT, 0.0736 normalized occupancy; in that of CATACATG, 0.0969 normalized occupancy. For AAACGTGC, the binding signal amounted to 0.101 normalized occupancy. Under AATTGCCA stands 0.0744 normalized occupancy. Under AGTATGCG stands 0.077 normalized occupancy; under CCCCCCCA, 0.0901 normalized occupancy; under GAGTGAGA, 0.0795 normalized occupancy. CGGCACAA: the binding signal came to 0.0773 normalized occupancy. On to GTTAGACA, for which the binding signal worked out at 0.0808 normalized occupancy. Under GTGTGTTA stands 0.0835 normalized occupancy; under GCATGCTA, 0.112 normalized occupancy; under CCATATGC, 0.1 normalized occupancy. Under GGACAACA stands 0.0742 normalized occupancy.

In the case of AATTCACA, the binding signal is 0.0775 normalized occupancy. Under GATGCTTA stands 0.0759 normalized occupancy; under GAACACAC, 0.0767 normalized occupancy; under AACGCTGG, 0.0764 normalized occupancy. As to CAGCTGAA, the binding signal came out at 0.0749 normalized occupancy. Under AGATGACT stands 0.0724 normalized occupancy. Under AGAATGGA stands 0.0768 normalized occupancy; under ATCCACGA, 0.0905 normalized occupancy. In the case of CATGGCTC it was 0.09 normalized occupancy; in that of ACCATTAG, 0.0781 normalized occupancy. Consider TATGCATA, for which the binding signal was 0.0811 normalized occupancy. In the case of CACGTGCC it was 0.521 normalized occupancy; in that of GGACATGA, 0.0803 normalized occupancy.

On to CACGATGG, for which the binding signal is 0.0884 normalized occupancy. Under AATTACGA stands 0.0775 normalized occupancy; under ACGCATCA, 0.0829 normalized occupancy; under AAACACGC, 0.0929 normalized occupancy. As to GCCTACCC, the binding signal was found to be 0.0797 normalized occupancy. Under ACGCACGG stands 0.0828 normalized occupancy; under ACATGGCG, 0.098 normalized occupancy; under ACGCATGC, 0.124 normalized occupancy.

ATGACAGC: the binding signal was determined as 0.0803 normalized occupancy. In the case of TACGCGTA it was 0.0797 normalized occupancy; in that of ACCCGTCA, 0.0779 normalized occupancy; in that of ACCTCTAT, 0.0776 normalized occupancy. Under AGAACGTG stands 0.1 normalized occupancy.

As to CATGCCCG, the binding signal is 0.0842 normalized occupancy. CTTGCACA: the binding signal turned out to be 0.0801 normalized occupancy. In the case of CACGTTTA it was 0.0986 normalized occupancy; in that of GCATGAGA, 0.0947 normalized occupancy; in that of AACACGAG, 0.11 normalized occupancy. In the case of TGCGCCCA it was 0.0758 normalized occupancy; in that of GGACGTTA, 0.0789 normalized occupancy. Consider CCGCATGA, for which the binding signal amounted to 0.113 normalized occupancy. Under AAGTGCAC stands 0.0774 normalized occupancy; under ATTCCATC, 0.0772 normalized occupancy. Under CATGCCCC stands 0.0965 normalized occupancy; under CAACATTA, 0.0824 normalized occupancy; under AAGTGATA, 0.0795 normalized occupancy. In the case of CCGTGCTA it was 0.0812 normalized occupancy; in that of GAGCATAC, 0.0789 normalized occupancy; in that of AAGAACTC, 0.0732 normalized occupancy. Regarding ACCCATGG, the binding signal came to 0.0853 normalized occupancy. For the sequence CTGACACC, the binding signal was found to be 0.0794 normalized occupancy.

On to ACGATCAA, for which the binding signal turned out to be 0.0748 normalized occupancy. AGCCCAAA: the binding signal came out at 0.0722 normalized occupancy. Consider CTCTATGA, for which the binding signal was 0.0732 normalized occupancy.

Turning to AGGCTTTA, the binding signal stood at 0.0758 normalized occupancy. Under AAGCATGT stands 0.0997 normalized occupancy; under CTTGTCAC, 0.0759 normalized occupancy; under AAGCGCGG, 0.0752 normalized occupancy. On to GGTAGTCA, for which the binding signal stood at 0.0743 normalized occupancy. In the case of ATGTGATC it was 0.0964 normalized occupancy; in that of CACGAGAC, 0.1 normalized occupancy; in that of CATCTCAA, 0.0793 normalized occupancy.

As for GGGCGTTA, the binding signal amounted to 0.0774 normalized occupancy.

As to AATCGGGA, the binding signal was found to be 0.0782 normalized occupancy. Under AGCACACG stands 0.0942 normalized occupancy; under ATTCCAAT, 0.0727 normalized occupancy.

With ACCTCGTA, the binding signal stood at 0.0827 normalized occupancy. In the case of CCCGTGAC it was 0.0826 normalized occupancy; in that of CATGTGTA, 0.131 normalized occupancy.

For AAAGCAGT, the binding signal amounted to 0.0719 normalized occupancy. Under CGGCGTGA stands 0.0839 normalized occupancy; under GTTCCCTA, 0.0721 normalized occupancy; under GAAAATCA, 0.0778 normalized occupancy.

For the sequence AGGGTGGA, the binding signal stood at 0.074 normalized occupancy. With CTGTGATC, the binding signal stood at 0.0728 normalized occupancy. In the case of ACAAAGGG it was 0.0742 normalized occupancy; in that of CCACCTTC, 0.0757 normalized occupancy; in that of ATATGTTA, 0.0924 normalized occupancy. Turning to ATACGTAT, the binding signal turned out to be 0.0856 normalized occupancy. In the case of ACTGTTCA it was 0.073 normalized occupancy.

Turning to ATAACGTG, the binding signal came out at 0.113 normalized occupancy. In the case of ACATAAGA it was 0.0789 normalized occupancy; in that of CATATGGG, 0.103 normalized occupancy; in that of CCTGCACG, 0.0845 normalized occupancy. On to CACGCGCA, for which the binding signal came out at 0.135 normalized occupancy. Under ACGTGCCT stands 0.0959 normalized occupancy; under GGTGTTCA, 0.0754 normalized occupancy; under GCTATACA, 0.0815 normalized occupancy. In the case of AATGTACG it was 0.0761 normalized occupancy; in that of TATGCGCA, 0.0804 normalized occupancy; in that of AAACGCGA, 0.0771 normalized occupancy. Under CATCTGTC stands 0.0856 normalized occupancy; under CCGTGGAA, 0.0755 normalized occupancy.

Take ACGCACAT: the binding signal came to 0.0968 normalized occupancy.

In the case of AGCGTGAA, the binding signal was 0.0854 normalized occupancy.

On to AATGCCTA, for which the binding signal was 0.0747 normalized occupancy.

As to ATCACGTC, the binding signal was 0.0875 normalized occupancy. Under TCACGAGA stands 0.0875 normalized occupancy; under CGAAAGCA, 0.0741 normalized occupancy. Under CTTATGGC stands 0.0778 normalized occupancy; under AACTTGCC, 0.0757 normalized occupancy. In the case of ATGTGCAA it was 0.0875 normalized occupancy. As for ACCCACCA, the binding signal was determined as 0.088 normalized occupancy. In the case of ACATGTAT it was 0.102 normalized occupancy; in that of ACACGGCC, 0.0719 normalized occupancy; in that of AGAGCATC, 0.0755 normalized occupancy. Under CATGCTGC stands 0.122 normalized occupancy; under AAACACGG, 0.0741 normalized occupancy; under AGGTGTGG, 0.0847 normalized occupancy. On to ACGTGCGC, for which the binding signal turned out to be 0.113 normalized occupancy. In the case of TAAGGACA it was 0.075 normalized occupancy. GAGGCAGA: the binding signal worked out at 0.0719 normalized occupancy. GGTGCAAA: the binding signal worked out at 0.0755 normalized occupancy. Under AGATGTGC stands 0.0825 normalized occupancy. As to CTTAGGCA, the binding signal came to 0.0777 normalized occupancy. Under ATGAGTAC stands 0.0839 normalized occupancy. In the case of CGTGGTCA it was 0.102 normalized occupancy; in that of TCGTGGCA, 0.0869 normalized occupancy; in that of CAATGCGA, 0.0774 normalized occupancy. In the case of CATCCACA it was 0.0859 normalized occupancy. As to ATCATGGG, the binding signal turned out to be 0.0858 normalized occupancy. In the case of AAACATAC it was 0.0888 normalized occupancy; in that of ATGAAGGG, 0.0755 normalized occupancy.

For the sequence ATGCTCCA, the binding signal stood at 0.0829 normalized occupancy.

Consider TACTACGA, for which the binding signal turned out to be 0.0764 normalized occupancy.

In the case of ACCTGCGT, the binding signal turned out to be 0.0757 normalized occupancy.

With CCGACGAC, the binding signal is 0.0752 normalized occupancy. Under AATCATGA stands 0.0851 normalized occupancy; under ACGTGCTA, 0.109 normalized occupancy; under ACGCCACG, 0.0993 normalized occupancy. In the case of GATCACGC it was 0.0977 normalized occupancy; in that of ACATGAAT, 0.0965 normalized occupancy. As for AACGTATA, the binding signal worked out at 0.0869 normalized occupancy. For the sequence CGGTGGAA, the binding signal is 0.0725 normalized occupancy. In the case of ATATGCGC it was 0.085 normalized occupancy; in that of CACGCTAC, 0.0972 normalized occupancy. Under CACGAGAA stands 0.0893 normalized occupancy; under AGCATAGG, 0.0718 normalized occupancy; under GGGTGACC, 0.0751 normalized occupancy.

As for ATCGTGCA, the binding signal was found to be 0.0816 normalized occupancy.

Consider CACACGCA, for which the binding signal stood at 0.0865 normalized occupancy.
